In PubChem BioAssay (NCATS):
Where “and” joins values, the source holds several entries; their conditions need not be identical. Equal entries are not always repeated. Results filed as inconclusive are left out. Calls of active or inactive are those of the source. Unless noted, the call rests on the fitted dose curve; in most records, active means well fitted curve in the direction sought with a large enough effect; inconclusive means small, poorly fitted or top-dose-only effect, or another doubt; inactive means no such curve, though single readings can be large; an effect the other way counts as inactive or inconclusive.

How the values were obtained:
[1] = target: Glucocorticoid receptor (Homo sapiens) (UniProt P04150); assay: GR-GFP Redistribution (AID 450;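 active means compounds whose dose series gives a full or clear partial fitted curve of increased nuclear translocation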; further: potency means the concentration at half of the fitted maximal effect); settings: U2OS GR-GFP nuclear translocation, laser cytometry, 2 h
[2] = target: Glucocorticoid receptor (Homo sapiens) (UniProt P04150); assay: GR-EFC Redistribution (AID 451; calls by dose curve; further: potency means the concentration at half of the fitted maximal effect); settings: CHO-K1 GR-EFC translocation, beta-gal luminescence, 2 h
Method in brief: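 Translocation of GR-ED fusion to nuclear EA restores b-gal, read by luminescence after 1 h room-temperature detection. Engineered CHO-K1 biosensor cells, 1,000/well, exposed 2 h at 37 C to titrations up to 46 uM final.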

[3] = target: Mitogen-activated protein kinase 10 (Mus musculus) (UniProt Q61831); assay: JNK3 AlphaScreen Assay (AID 530; active means well fitted curve in either direction with a large enough effect, not every such curve was filed as active;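 further: kinase came from lysate of stimulated human HepG2 cells; signal reports phosphorylation of biotinylated GST-cJun 1-79 at Ser73 with 10 µM ATP; on the % scale 0 is the no-effect control and ±100 the full control effect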); settings: JNK3 lysate, c-Jun phosphorylation; series mostly up to 57.1 µM
Method in brief: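 Room-temperature AlphaScreen kinase assay; pre-activated HepG2 lysate as JNK3 source, biotin-GST-cJun(1-79) substrate, 10 uM ATP, compound 15 min preincubation.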

[4] = target: 3',5'-cyclic-AMP phosphodiesterase 4B (Homo sapiens) (UniProt Q07343); assay: qHTS Assay for Inhibitors of PDE-IV (AID 607; active means well fitted activation curve with a large enough effect in the main read-out, with a control signal flat, not every such curve was filed as active; further: % of control where 0% means no effect); settings: HEK293 ACTOne CNG channel cells, membrane potential fluorescence; series mostly up to 22.9 µM
Method in brief: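 ACTOne HEK293 cells carry a modified cAMP-gated CNG channel and express endogenous PDE4; plated 1000 cells/well, compounds up to 22.9 uM final. Membrane-potential dye fluorescence (ex 535/em 590) was read; parental cells received 10 uM forskolin + 100 uM RO 20-1724.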

[5] = Cell Viability - N2a (AID 540); settings: N2a mouse neuroblastoma cell viability; activity change, negative = cytotoxicity: at 92.2 µM (top of the series);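 further: cells exposed to compound for 40 h at 37 °C; plate controls were DMSO alone for no effect and tamoxifen control for full effect; nearly all actives have a fitted effect of over 45% in size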
Method in brief: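 First, 1500 N2a cells per well incubate 5 hr at 37 °C; next, compounds are added and incubated 40 hr at 37 °C; finally CellTiter-Glo is added and luminescence read after 20 min, with AC50 derived by Hill modeling.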

[6] = Cell Viability - NIH 3T3 (AID 541); settings: NIH 3T3 cell viability, qHTS; activity change, negative = cytotoxicity: at 92.2 µM (top of the series);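 further: cells exposed to compound for 40 hours; nearly all actives have a fitted effect of over 25% in size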; further: potency means the concentration at half of the fitted maximal effect;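 on activity change, negative = cytotoxicity: plate controls were DMSO alone for no effect and tamoxifen positive control for full effect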
Method in brief: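 AC50 values reflect concentration-dependent loss of intracellular ATP in NIH 3T3 cells after 40 hr treatment in complete culture medium, quantified by luciferase-based luminescence.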

[7] = Cell Viability - HUV-EC-C (AID 542); settings: HUV-EC-C endothelial cell viability, qHTS; series mostly up to 92.2 µM;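 further: cells exposed to compound for 40 hours; on the % scale 0 is the no-effect control and ±100 the full control effect; nearly all actives have a fitted effect of over 35% in size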
Method in brief: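 Decrease in cellular ATP, quantified by luciferase luminescence, reflects toxicity in normal human vascular endothelial HUV-EC-C cells given compound for 40 hr in complete culture medium. Values are AC50s from concentration-response curves.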

[8] = Cell Viability - H-4-II-E (AID 543); settings: H-4-II-E rat hepatoma viability; series mostly up to 92.2 µM;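 further: cells exposed to compound for 40 hours; nearly all actives have a fitted effect of over 35% in size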; further: potency means the concentration at half of the fitted maximal effect
Method in brief: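 Here, cytotoxicity is measured in the rat hepatoma line H-4-II-E as loss of intracellular ATP after 40 hr compound treatment, detected by luciferase luminescence.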

[9] = Cell Viability - Renal Proximal Tubule (AID 545); settings: renal proximal tubule cells viability, primary cells of rat origin; series mostly up to 91.7 µM;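 further: cells exposed to compound for 40 hours; nearly all actives have a fitted effect of over 40% in size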
Method in brief: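 Primary rat renal proximal tubule cells (1000/well) were treated with compounds for 40 hr at 37 °C in complete medium. Intracellular ATP was measured by CellTiter-Glo luminescence, and AC50 values came from Hill-equation fits of concentration-response data.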

[10] = Cell Viability - Mesenchymal (AID 546); settings: mesenchymal cells viability, qHTS; series mostly up to 91.7 µM;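 further: cells exposed to compound for 40 hours before reading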
Method in brief: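 AC50 values reflect the drop in intracellular ATP in a human kidney mesenchymal line derived from normal glomeruli. Treatment lasts 40 hr at 37 °C in complete medium, and the signal comes from CellTiter-Glo luminescence.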

[11] = Cellular Toxicity (caspase-3) HepG2 (AID 654); settings: HepG2 caspase-3 activation, luminescence, 0% = DMSO only, 100% = tamoxifen; series mostly up to 92.2 µM;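 further: cells exposed to compound for 16 hours before reading; 0% = DMSO alone and 100% = caspase signal from 100 µM tamoxifen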
Method in brief: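 qHTS, HepG2, 1500 cells/well, complete medium; cpd 16 h 37 °C; Caspase-Glo 3/7, 20 min RT; lum. Norm: DMSO vs 100 uM tamoxifen; AC50 Hill fit.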

[12] = Cellular Toxicity (caspase-3) HUV-EC-C (AID 656); settings: HUV-EC-C cells, caspase-3 activation (apoptosis), vehicle = 0, 100 µM tamoxifen = 100%; series mostly up to 92.2 µM
Method in brief: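 HUV-EC-C endothelial cells, 1000/well, were pre-incubated 5 hr at 37°C, then exposed to compounds for 16 hr at 37°C. Caspase-Glo 3/7 luminescence was read after 20 min at room temperature. AC50 came from Hill fits, normalized to DMSO and 100 uM tamoxifen.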

[13] = Cellular Toxicity (caspase-3) SHSY5Y (AID 657); settings: SH-SY5Y caspase-3 activation, DMSO zero, 10 µM staurosporine = 100%; series mostly up to 91.7 µM
Method in brief: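 SH-SY5Y human neuroblastoma cells (1500/well) were treated with compounds for 16 h at 37 °C, then Caspase-Glo 3/7 luminescence was read after 1 h at room temperature. Data normalized to DMSO and 10 uM staurosporine; AC50 from Hill fits.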

[14] = Cellular Toxicity (caspase-3) BJ (AID 658); settings: BJ fibroblasts, luminescence, normalized: DMSO 0%, staurosporine 100%; series mostly up to 91.7 µM
Method in brief: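 Readout: Caspase-Glo 3/7 luminescence increase in BJ cells after 16 hr treatment at 37 °C. Staurosporine and tamoxifen served as positive controls; AC50 values came from Hill modelling of data normalized to DMSO and 10 uM staurosporine.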

[15] = Cellular Toxicity (caspase-3) MRC-5 (AID 659); settings: MRC-5 cells, luminescence, normalized: DMSO 0%, 10 µM staurosporine 100%; series mostly up to 91.7 µM
Method in brief: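 Concentration-dependent caspase 3/7 activation is measured in human normal lung fibroblasts (MRC-5) following 16-hour treatment. AC50 values come from standard Hill-equation modeling of luminescence normalized to DMSO and 10 uM staurosporine.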

[16] = Cellular Toxicity (caspase-3) Mesangial (AID 660); settings: mesangial cells, normalized: DMSO 0%, 100 µM tamoxifen 100%; series mostly up to 91.7 µM;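 further: combined caspase 3 and 7 activity read by Caspase-Glo luminescence; cells exposed to compound for 16 h before the caspase read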
Method in brief: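 Concentration-response qHTS: compound-induced rise in caspase 3/7 luminescence in human mesangial cells after 16 h, normalized to DMSO and 100 uM tamoxifen controls.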

[17] = Cellular Toxicity (caspase-3) SK-N-SH (AID 661); settings: SK-N-SH caspase-3 activation, qHTS; series mostly up to 91.7 µM
Method in brief: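 Caspase 3/7 activation is measured as a luminescence increase from aminoluciferin released by substrate cleavage in SK-N-SH cells after 16 hr compound treatment; values are AC50 from concentration-response curves.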

[18] = Cellular Toxicity (caspase-3) H-4-II-E (AID 663); settings: H-4-II-E rat hepatoma, scaled: DMSO 0%, 100 µM tamoxifen 100%; series mostly up to 92.2 µM;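 further: cells exposed to compound for 16 hr before readout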
Method in brief: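 Apoptosis induction is scored as increased luminescence from caspase 3/7 substrate cleavage in rat hepatoma H-4-II-E cells exposed to compound for 16 hr. Activity is scaled between DMSO and 100 uM tamoxifen.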

[19] = Cellular Toxicity (caspase-3) Hek293 (AID 664); settings: HEK293 caspase-3 activation; caspase-3 activation: at 92.2 µM (top of the series), DMSO = 0%, 100 µM tamoxifen = 100%;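 further: cells exposed to compound for 16 h at 37 °C before readout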
Method in brief: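 Activation of caspase-3/7 is measured as increased luminescence from cleaved peptide-aminoluciferin substrate in HEK293 cells treated 16 hours at 37 °C. AC50 values come from Hill-equation fits of concentration-response data.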

[20] = Cellular Toxicity (caspase-3) NIH 3T3 (AID 666); settings: NIH 3T3 caspase-3 activation, apoptosis/toxicity, 0% DMSO, 100% is 100 µM tamoxifen; series mostly up to 92.2 µM;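 further: caspase signal read after 16 h compound exposure; 0% = DMSO basal and 100% = 100 µM tamoxifen stimulation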
Method in brief: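 Concentration-response qHTS in NIH 3T3 mouse fibroblasts scores caspase-3/7 activation as rising luminescence after 16 hr compound exposure. Signals are scaled between DMSO-only and 100 uM tamoxifen.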

Chain of 3',5'-cyclic-AMP phosphodiesterase 4B (Homo sapiens) (Q07343 whole entry, looked up): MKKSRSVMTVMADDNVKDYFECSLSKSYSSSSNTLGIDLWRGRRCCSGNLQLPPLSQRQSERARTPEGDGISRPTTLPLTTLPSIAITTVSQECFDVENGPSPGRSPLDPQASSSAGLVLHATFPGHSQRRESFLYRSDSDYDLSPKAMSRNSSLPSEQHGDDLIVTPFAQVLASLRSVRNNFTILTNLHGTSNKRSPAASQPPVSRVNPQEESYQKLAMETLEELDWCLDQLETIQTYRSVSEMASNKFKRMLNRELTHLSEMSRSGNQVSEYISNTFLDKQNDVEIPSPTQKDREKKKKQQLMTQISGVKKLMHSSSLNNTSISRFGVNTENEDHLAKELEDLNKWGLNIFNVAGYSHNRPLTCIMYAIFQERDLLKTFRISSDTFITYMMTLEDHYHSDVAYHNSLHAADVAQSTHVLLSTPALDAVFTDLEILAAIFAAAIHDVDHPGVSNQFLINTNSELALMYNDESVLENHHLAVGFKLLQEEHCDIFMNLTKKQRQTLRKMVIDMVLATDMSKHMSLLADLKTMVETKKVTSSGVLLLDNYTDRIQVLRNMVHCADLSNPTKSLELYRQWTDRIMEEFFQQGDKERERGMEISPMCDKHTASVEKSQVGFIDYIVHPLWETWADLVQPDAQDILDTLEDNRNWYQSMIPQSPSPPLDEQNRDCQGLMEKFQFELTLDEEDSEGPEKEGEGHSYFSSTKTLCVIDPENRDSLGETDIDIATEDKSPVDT
Chain of Glucocorticoid receptor (Homo sapiens) (P04150 whole entry, looked up, the tested form may be a part): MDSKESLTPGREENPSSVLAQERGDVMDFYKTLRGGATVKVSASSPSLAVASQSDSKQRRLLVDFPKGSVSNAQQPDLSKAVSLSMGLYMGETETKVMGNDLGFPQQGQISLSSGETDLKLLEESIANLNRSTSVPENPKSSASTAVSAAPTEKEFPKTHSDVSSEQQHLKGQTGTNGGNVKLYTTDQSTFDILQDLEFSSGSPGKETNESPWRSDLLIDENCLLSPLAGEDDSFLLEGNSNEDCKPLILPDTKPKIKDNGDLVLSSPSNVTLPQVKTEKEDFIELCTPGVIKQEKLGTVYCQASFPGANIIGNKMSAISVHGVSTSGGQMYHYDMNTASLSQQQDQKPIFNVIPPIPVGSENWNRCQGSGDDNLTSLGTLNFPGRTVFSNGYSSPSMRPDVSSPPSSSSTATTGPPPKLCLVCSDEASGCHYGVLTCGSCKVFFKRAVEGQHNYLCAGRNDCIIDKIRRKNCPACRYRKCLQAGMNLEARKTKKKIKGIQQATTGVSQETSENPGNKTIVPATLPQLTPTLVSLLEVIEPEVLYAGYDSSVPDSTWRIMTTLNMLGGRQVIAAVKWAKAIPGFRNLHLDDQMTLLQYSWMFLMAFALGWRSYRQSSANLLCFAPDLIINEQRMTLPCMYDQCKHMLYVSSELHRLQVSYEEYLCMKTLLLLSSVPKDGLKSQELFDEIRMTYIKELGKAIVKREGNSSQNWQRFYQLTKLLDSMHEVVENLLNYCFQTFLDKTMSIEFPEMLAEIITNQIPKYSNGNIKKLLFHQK

CN(C)c1nc(N(C)C)nc(N(C)C)n1
inactive: Potency [1] > 46 µM and > 20.6 µM | Potency [2] > 46 µM and > 20.6 µM | outcome [3] | Potency [4]

Nc1nc2c(ncn2COC(CO)CO)c(=O)[nH]1
inactive: Potency [1] > 46 µM and > 20.6 µM | Potency [2] > 46 µM and > 20.6 µM | outcome [3] | Potency [4]

CNCCCC12CCC(c3ccccc31)c1ccccc12
inactive: Potency [1] > 46 µM and > 20.6 µM | Potency [2] > 46 µM and > 20.6 µM | outcome [3] | Potency [4]

NC(=O)OCC(COC(N)=O)c1ccccc1
inactive: Potency [1] > 46 µM and > 20.6 µM | Potency [2] > 46 µM | outcome [3] | Potency [4]

CC[N+](CC)(CC)CCOc1cccc(OCC[N+](CC)(CC)CC)c1OCC[N+](CC)(CC)CC
inactive: Potency [1] > 46 µM and > 20.6 µM | Potency [2] > 46 µM and > 20.6 µM | outcome [3] | Potency [4]

CCOC(=O)Nc1ccc(NCc2ccc(F)cc2)nc1N
inactive: Potency [1] > 46 µM | Potency [2] > 46 µM | outcome [3] | Potency [4]

CC(C)NCC(O)COc1ccc(CCOCC2CC2)cc1 (configuration not stated)
inactive: Potency [1] > 20.6 µM

O=C(Nc1ccc([N+](=O)[O-])cc1Cl)c1cc(Cl)ccc1O
inactive: Potency [1] > 46 µM and > 20.6 µM | Potency [2] > 46 µM and > 20.6 µM | outcome [3]

NS(=O)(=O)c1cc2c(cc1Cl)NCNS2(=O)=O
inactive: Potency [1] > 46 µM and > 20.6 µM | Potency [2] > 46 µM and > 20.6 µM | outcome [3] | activity change, negative = cytotoxicity [5] -6.72% | Potency [6] | outcome [7] | Potency [8] | Potency [9] | outcome [10] | Potency [4] | outcome [11] | outcome [12] | outcome [13] | outcome [14] | outcome [15] | outcome [16] | Potency [17] | outcome [18] | Potency [19] | outcome [20]

NC(=O)NO
inactive: Potency [1] > 46 µM | Potency [2] > 46 µM | outcome [3] | Potency [4]

NCCCCCC(=O)O
inactive: Potency [1] > 46 µM and > 20.6 µM | Potency [2] > 46 µM and > 20.6 µM | outcome [3] | Potency [4]

Cn1c(=O)c2c(ncn2C)n(C)c1=O
inactive: Potency [1] > 46 µM | Potency [2] > 46 µM | outcome [3] | activity change, negative = cytotoxicity [5] 4.95% | Potency [6] | outcome [7] | Potency [8] | Potency [9] | outcome [10] | Potency [4] | outcome [11] | outcome [12] | outcome [13] | outcome [14] | outcome [15] | outcome [16] | Potency [17] | outcome [18] | Potency [19] | outcome [20]

O=c1c(-c2ccc(O)cc2)coc2cc(O)cc(O)c12
active: Potency [6] 25.1 µM
inactive: Potency [1] > 46 µM | Potency [2] > 46 µM | outcome [3] | activity change, negative = cytotoxicity [5] 0.0672% | outcome [7] | Potency [4] | outcome [11] | outcome [12] | outcome [14] | outcome [15] | outcome [16] | Potency [17] | outcome [18] | Potency [19] | outcome [20]

O=c1[nH]cc(F)c(=O)[nH]1
active: Potency [6] 0.316 µM | Potency [8] 0.631 µM
inactive: Potency [1] > 46 µM | Potency [2] > 46 µM | outcome [3] | activity change, negative = cytotoxicity [5] -18.1% | outcome [7] | outcome [10] | Potency [4] | outcome [11] | outcome [12] | outcome [13] | outcome [14] | outcome [15] | outcome [16] | Potency [17] | outcome [18] | Potency [19] | outcome [20]

CN1CCN2c3ccccc3Cc3ccccc3C2C1 (configuration not stated)
inactive: Potency [1] > 20.6 µM

CCC1(c2ccccc2)C(=O)NCNC1=O
inactive: Potency [1] > 46 µM and > 20.6 µM | Potency [2] > 46 µM and > 20.6 µM | outcome [3] | activity change, negative = cytotoxicity [5] -14.7% | Potency [6] | outcome [7] | Potency [8] | Potency [9] | outcome [10] | Potency [4] | outcome [11] | outcome [12] | outcome [13] | outcome [14] | outcome [15] | outcome [16] | Potency [17] | outcome [18] | Potency [19] | outcome [20]
